Laboratory results reported in PubChem BioAssay.
Activity calls are given as the source filed them. Unless noted, how the calls were made is not given here.

How the values were obtained:
[1] = compound effects on lung adenocarcinoma cell viability – A549, calcein-AM fluorescence, 48 h, basal, profiling panel (AID 1162); details: higher = more signal; further: test concentration not given here
[2] = compound effects on differentiated 3T3-L1 adipocyte viability – cell-based, 3T3-L1 adipocytes, calcein-AM fluorescence, 48 h, basal, profiling panel (AID 1163); details: 3T3-L1 adipocytes viability, higher = more signal; further: test concentration not given here
[3] = compound effects on hepatocellular carcinoma cell viability – HepG2, calcein-AM fluorescence, 48 h, basal, profiling panel (AID 1164); details: higher = more signal; further: test concentration not given here
[4] = compound effects on multiple myeloma cell viability – MM1S, calcein-AM fluorescence, 48 h, basal, profiling panel (AID 1165); details: higher = more signal;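 further: viability of MM1S multiple myeloma cells under basal unstimulated conditions; test concentration not given here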
[5] = calcein-AM signal in unstimulated myeloma cells – cell-based, calcein-AM fluorescence, 48 h, PK04 Diversity Set, profiling panel (AID 1166); details: RPMI8226 myeloma viability, higher = more signal;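 further: cells grown under basal conditions without added stimulus; test concentration not given here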
[6] = JC-1 mitochondrial signal, unstimulated HepG2 cells – cell-based, JC-1 fluorescence, 24 h, 100 nL compound, profiling panel (AID 1167); details: HepG2 mitochondrial potential, higher = more signal; further: test concentration not given here
[7] = JC-1 mitochondrial signal, unstimulated adipocytes – cell-based, JC-1 fluorescence, 3T3-L1 adipocytes, 24 h, 100 nL compound, profiling panel (AID 1168); details: JC-1 mitochondrial fluorescence, higher = more signal, called active from +8 up or from −8 down; further: test concentration not given here
[8] = JC-1 mitochondrial signal, unstimulated myeloma cells – cell-based, JC-1 fluorescence, RPMI8226, 24 h, 100 nL compound, profiling panel (AID 1169); details: JC-1 mitochondrial potential fluorescence, higher = more signal; further: test concentration not given here
[9] = JC-1 mitochondrial signal, unstimulated MM1S myeloma – cell-based, JC-1 fluorescence, 24 h, 100 nL compound, profiling panel (AID 1170); details: MM1S mitochondrial potential, higher = more signal; further: test concentration not given here
[10] = resazurin metabolic signal in A549 cells – cell-based, resazurin fluorescence, 24 h, PK04 Diversity Set, profiling panel (AID 1171); details: A549 viability, higher = more signal, called active from +8 up or from −8 down; further: test concentration not given here
[11] = resazurin metabolic signal in HepG2 cells – cell-based, resazurin fluorescence, 24 h, PK04 Diversity Set, profiling panel (AID 1172); details: HepG2 viability, higher = more signal; further: test concentration not given here
[12] = budding yeast growth changes without added modifier – OD600, strain BY4716, 24 h, basal condition, primary screen (AID 1173); details: S. cerevisiae BY4716 growth, OD600, 24 h; higher = more signal, called active from +8 up or from −8 down
[13] = viability profiling in MM1S myeloma cells – cell-based, resazurin fluorescence, basal, 24 h, PK04 Diversity Set, profiling panel (AID 1174); details: higher = more signal, called active from +8 up or from −8 down; further: test concentration not given here
[14] = biological target: Dihydroorotate dehydrogenase (quinone), mitochondrial (Plasmodium falciparum (isolate 3D7)) (UniProt Q08210); test: inhibition of P. falciparum DHODH – biochemical, C-terminal His tag, absorbance 600 nm, primary screen (AID 1175); details: PfDHODH enzyme, DCIP absorbance 600 nm; higher = more signal, called active from +8 up or from −8 down;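 further: recombinant parasite enzyme with a five histidine tag at its C terminus; test concentration not given here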
Chain of Dihydroorotate dehydrogenase (quinone), mitochondrial (Plasmodium falciparum (isolate 3D7)) (Q08210 whole entry, looked up): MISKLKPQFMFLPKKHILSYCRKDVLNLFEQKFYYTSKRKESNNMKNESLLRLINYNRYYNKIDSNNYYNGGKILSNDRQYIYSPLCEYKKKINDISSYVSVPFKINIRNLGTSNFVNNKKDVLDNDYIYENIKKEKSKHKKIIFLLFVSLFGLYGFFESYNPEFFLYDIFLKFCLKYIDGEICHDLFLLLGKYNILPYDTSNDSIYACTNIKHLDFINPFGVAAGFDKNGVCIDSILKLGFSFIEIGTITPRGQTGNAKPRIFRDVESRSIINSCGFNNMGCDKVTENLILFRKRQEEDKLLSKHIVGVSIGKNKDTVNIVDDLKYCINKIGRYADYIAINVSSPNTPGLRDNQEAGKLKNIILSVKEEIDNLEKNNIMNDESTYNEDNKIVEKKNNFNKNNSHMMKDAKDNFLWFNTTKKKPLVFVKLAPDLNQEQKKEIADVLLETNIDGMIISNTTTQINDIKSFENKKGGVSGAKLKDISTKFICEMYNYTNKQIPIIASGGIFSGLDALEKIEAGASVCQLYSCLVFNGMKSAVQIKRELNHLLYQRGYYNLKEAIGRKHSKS

[15] = inhibition of PAO1 biofilm formation – strain PAO1, LB-PBS medium, absorbance 600 nm, primary screen (AID 1176); further: test concentration not given here; details: P. aeruginosa PAO1 growth/biofilm, A600, 12 h; higher = more signal
[16] = growth modulation of vineyard yeast isolate – strain RM11-1a, OD600, basal, 24 h, primary screen (AID 1177);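 further: cultures grown under basal conditions with no added stressor; test concentration not given here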; details: S. cerevisiae RM11-1a growth, OD600, 24 h; higher = more signal, called active from +8 up or from −8 down
[17] = growth of efflux-deficient E. coli DRC39 – strain DRC39, OD650, 24 h, E. coli filamentation inducers, primary screen (AID 1178);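 further: growth measured as culture turbidity by optical density at 650 nm; test concentration not given here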; details: E. coli DRC39 acrAB, higher = more signal, called active from +8 up or from −8 down
[18] = growth of efflux-deficient E. coli DRC39 – strain DRC39, OD650, 48 h, E. coli filamentation inducers, primary screen (AID 1179);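 further: screen aims at cell division blockers that make cells filament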; details: E. coli DRC39 delta-acrAB growth, higher = more signal, called active from +8 up or from −8 down
[19] = viability profiling in RPMI8226 myeloma cells – cell-based, resazurin fluorescence, basal, 24 h, PK04 Diversity Set, profiling panel (AID 1180); details: higher = more signal;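 further: RPMI8826 multiple myeloma cell line at 5000 cells per well; test concentration not given here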
[20] = biological target: E3 ubiquitin-protein ligase XIAP (Homo sapiens) (UniProt P98170); test: small molecules binding XIAP protein – biophysical, small-molecule microarray, fluorescence 635 nm, primary screen (AID 1181); details: higher = more signal;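 further: score merges 667 nm emission and signal to noise over triplicate slides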
Chain of E3 ubiquitin-protein ligase XIAP (Homo sapiens) (P98170 whole entry, looked up): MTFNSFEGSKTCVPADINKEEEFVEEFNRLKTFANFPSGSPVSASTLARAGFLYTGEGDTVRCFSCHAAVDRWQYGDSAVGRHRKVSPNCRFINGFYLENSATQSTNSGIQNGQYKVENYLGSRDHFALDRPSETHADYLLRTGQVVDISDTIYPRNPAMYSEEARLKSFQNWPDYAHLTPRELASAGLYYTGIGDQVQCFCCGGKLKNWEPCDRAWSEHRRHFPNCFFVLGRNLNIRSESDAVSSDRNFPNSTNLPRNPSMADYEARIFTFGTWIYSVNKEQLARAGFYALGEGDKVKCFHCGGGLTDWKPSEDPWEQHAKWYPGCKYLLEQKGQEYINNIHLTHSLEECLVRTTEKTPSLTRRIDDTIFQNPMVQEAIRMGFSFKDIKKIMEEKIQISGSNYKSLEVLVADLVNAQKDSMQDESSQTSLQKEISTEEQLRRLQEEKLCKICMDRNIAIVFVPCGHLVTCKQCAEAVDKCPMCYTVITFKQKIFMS

SMILES | z-score [1] | z-score [2] | z-score [3] | z-score [4] | z-score [5] | z-score [6] | z-score [7] | z-score [8] | z-score [9] | z-score [10] | z-score [11] | z-score [12] | z-score [13] | composite z-score [14] | z-score [15] | z-score [16] | z-score [17] | z-score [18] | z-score [19] | composite z-score [20]
CC(C)C[C@@H]1NC(=O)[C@@H]2C[C@H](C(=O)NCCCCN(C)C)[C@H](c3ccc(O)cc3)N2C1=O | -0.583 | -0.339 | -0.375 | 0.12 | 0.579 | -1.26 | -0.0811 (inactive) | -0.0507 | 0.218 | 0.408 (inactive) | 0.955 | 0.463 (inactive) | 0.396 (inactive) | -0.0312 (inactive) | -0.475 (inactive) | 0.505 (inactive) | -0.113 (inactive) | -0.401 (inactive) | 0.0109 | 0.102
O=C1O[C@@H](c2ccccc2)[C@@H](c2ccccc2)N2[C@@H](c3ccc(O)cc3)[C@]3(C(=O)Nc4ccccc43)[C@@H](C(=O)NC[C@H](O)c3ccccc3)[C@H]12 | 0.0061 | 0.874 | -0.121 | -0.0487 | -1.08 | -1.5 | -0.377 (inactive) | -0.774 | 0.32 | 0.314 (inactive) | 1.42 | -0.882 (inactive) | 0.616 (inactive) | 0.609 (inactive) | -0.489 (inactive) | 0.0813 (inactive) | 0.389 (inactive) | -0.163 (inactive) | -0.273 | 0.272
CCCNC(=O)[C@@]1(C)c2ccccc2C(=O)N(Cc2cc(F)cc(C(F)(F)F)c2)[C@H]1c1ccc(CO)cc1 | -0.575 | 0.237 | -0.14 | -0.0049 | 1.18 | 2.08 | 0.224 (inactive) | 0.795 | -0.749 | 1.79 (inactive) | 1.08 | -0.769 (inactive) | 1.16 (inactive) | 0.134 (inactive) | -0.164 (inactive) | 0.196 (inactive) | 0.249 (inactive) | 0.113 (inactive) | 1.63 | -0.181
Cc1ccc(N2C(=O)c3ccccc3[C@@H](C(=O)NC(C)C)[C@@H]2c2ccc(CO)cc2)nc1 | -0.749 | -0.0953 | -0.617 | 0.385 | -0.526 | 0.199 | -0.286 (inactive) | 0.918 | -0.67 | 2.16 (inactive) | 1.48 | -1.69 (inactive) | 1.09 (inactive) | -0.309 (inactive) | 0.69 (inactive) | -0.434 (inactive) | 0.282 (inactive) | 0.375 (inactive) | 1.17 | 0.147
O=C1O[C@@H](c2ccccc2)[C@@H](c2ccccc2)N2[C@@H](c3ccc(O)cc3)[C@]3(C(=O)Nc4ccc(C#CCCO)cc43)[C@@H](C(=O)O)[C@H]12 | 1.18 | 0.352 | 1.41 | -1.34 | -0.16 | 0.767 | -1.02 (inactive) | -0.342 | -0.29 | 0.492 (inactive) | 0.259 | -1.01 (inactive) | 0.519 (inactive) | -2.07 (inactive) | 0.201 (inactive) | -0.261 (inactive) | 0.151 (inactive) | 0.67 (inactive) | 0.545 | 0.511
COC(=O)[C@@]1(Cc2ccc(F)cc2)[C@H]2c3cc(C(=O)N(C)C)n(CCc4c[nH]c5ccc(OC)cc45)c3C[C@H]2CN1C(=O)c1ccccc1 | -0.906 | 0.813 | -0.885 | -0.64 | -1.79 | 0.922 | -0.939 (inactive) | -0.262 | -1.82 | -0.752 (inactive) | -0.643 | 0.971 (inactive) | -2 (inactive) | -2.26 (inactive) | 4.65 (inactive) | 0.679 (inactive) | -0.562 (inactive) | -0.681 (inactive) | -1.59 | 0.326
COCCOC(=O)N1C(=O)[C@@]2(c3cc(C#CCCO)ccc31)[C@H](c1ccc(O)cc1)N1[C@H](c3ccccc3)[C@H](c3ccccc3)OC(=O)[C@H]1[C@@H]2C(=O)N1CCCCCCC1 | -0.0601 | 0.943 | 1.18 | 0.632 | -1.22 | -0.701 | -0.838 (inactive) | 0.242 | 0.271 | -0.44 (inactive) | -0.681 | 0.015 (inactive) | -0.216 (inactive) | 0.232 (inactive) | 0.915 (inactive) | 0.38 (inactive) | 0.27 (inactive) | -0.002 (inactive) | -0.98 | 0.23
CN(C)CCCCCCNC(=O)[C@@H]1C[C@@H]2C(=O)N[C@@H](Cc3ccccc3)C(=O)N2[C@@H]1c1cccc(OCCO)c1 | -0.778 | 0.559 | -0.857 | 0.802 | -0.555 | -1.02 | -0.822 (inactive) | 0.0287 | 0.316 | -0.115 (inactive) | -0.272 | -0.117 (inactive) | -0.826 (inactive) | -0.562 (inactive) | -0.695 (inactive) | -0.704 (inactive) | 0.25 (inactive) | 0.0332 (inactive) | -0.592 | 0.564
Cc1cc(C)c(C(O)C2C=CC3C(=O)NC(=O)C3N2Nc2ccccn2)c(C)c1 (stereo not given) | -0.948 | -0.397 | 0.359 | 0.22 | 0.066 | -0.767 | -0.363 (inactive) | -0.188 | -0.0615 | -0.875 (inactive) | -1.25 | 0.705 (inactive) | -1.78 (inactive) | 1.41 (inactive) | 0.9 (inactive) | 0.276 (inactive) | -0.579 (inactive) | -0.342 (inactive) | -0.68 | 0.203
CN(C)CCCC[C@@H]1NC(=O)[C@@H]2C[C@H](C(=O)NCCCCCCN)[C@H](c3ccc(O)cc3)N2C1=O | -0.215 | 0.958 | -0.544 | 0.405 | 0.483 | -1.36 | -0.0708 (inactive) | 0.576 | 0.213 | 0.291 (inactive) | -1.14 | 0.531 (inactive) | 0.427 (inactive) | -2.06 (inactive) | 0.643 (inactive) | 0.793 (inactive) | 0.254 (inactive) | -0.234 (inactive) | 0.109 | -0.157
